# Reference: PubChem BioAssay (NCATS)
# Results filed as inconclusive are left out. A call without a number means that no potency is given here. Active and inactive are the calls of the source. Unless noted, the call rests on the fitted dose curve; in most records, active means well fitted curve in the direction sought with a large enough effect; inconclusive means small, poorly fitted or top-dose-only effect, or another doubt; inactive means no such curve, though single readings can be large; an effect the other way counts as inactive or inconclusive.
# How the values were obtained:
# [1] = biological target: Nuclear receptor subfamily 1 group I member 2 (Homo sapiens) (UniProt O75469); test: Dual reporter qHTS for agonist of Pregnane X Receptor (hPXR) against the NCATS DSHEA and TCM libraries: Luminescence readout (AID 1920059)
# Sequence of Nuclear receptor subfamily 1 group I member 2 (Homo sapiens) (O75469 whole entry, looked up): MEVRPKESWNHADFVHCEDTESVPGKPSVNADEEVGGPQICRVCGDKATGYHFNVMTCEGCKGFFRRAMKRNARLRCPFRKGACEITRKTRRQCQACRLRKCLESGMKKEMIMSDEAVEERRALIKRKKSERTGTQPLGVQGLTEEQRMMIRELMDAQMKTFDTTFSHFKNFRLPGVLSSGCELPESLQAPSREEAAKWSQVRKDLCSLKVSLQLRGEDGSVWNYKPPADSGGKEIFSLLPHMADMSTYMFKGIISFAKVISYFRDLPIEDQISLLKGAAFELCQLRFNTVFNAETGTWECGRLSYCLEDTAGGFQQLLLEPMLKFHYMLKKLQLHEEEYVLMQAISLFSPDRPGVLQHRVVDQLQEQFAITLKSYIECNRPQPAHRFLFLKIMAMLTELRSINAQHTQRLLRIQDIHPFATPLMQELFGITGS
# Method in brief: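 Luminescent PXR reporter read (ONE-Glo) after a CellTiter-Fluor viability read, following 24 h, 37C treatment of HepG2 cells stably carrying hPXR-Luc.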
# [2] = Cell Proliferation Assay against the TMD8 Cell Line (AID 651645); conditions: TMD8 DLBCL cell line proliferation/viability; at 46.1 µM (top of the series);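 further: cells exposed to compound for 48 h before reading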
# Method in brief: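 500 TMD8 cells/well, RPMI + Glutamax, no phenol red, 5% FBS; cpd added immediately; 48 h, 37C, 5% CO2; CellTiter-Glo, luminescence. Controls: DMSO = 100%, bortezomib 9.2 uM final = 0%.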
# [3] = Cell Proliferation Assay against the HBL1 Cell Line (AID 651646); conditions: HBL1 DLBCL cells; at 46.1 µM (top of the series);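 further: cells exposed to compound for 48 h before reading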
# Method in brief: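 Luminescent ATP read-out (CellTiter-Glo) after 48 h compound exposure of HBL1 cells at 37 °C; percent activity was scaled between DMSO as 100% and 9.2 uM bortezomib (final) as 0%.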
# [4] = Cell Proliferation Assay against the TMD8 Cell Line (Caspase readout at 8 hrs) (AID 651713); conditions: TMD8 lymphoma cells, caspase activation luminescence; further: potency means the concentration at half of the fitted maximal effect
# Method in brief: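 TMD8 cells in RPMI plus 5% FBS were treated with compound for 8 h at 37C. Caspase 3/7 activation was read by Caspase-Glo luminescence. Percent activity was scaled from DMSO (0%) to 9.2 uM bortezomib final (100%).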
# [5] = biological target: Tyrosine-protein kinase Yes (Homo sapiens) (UniProt P07947); test: qHTS for small molecule inhibitors of Yes1 kinase: Primary Screen (AID 686947); further: nearly all actives have a fitted effect of over 60% in size
# Sequence of Tyrosine-protein kinase Yes (Homo sapiens) (P07947 whole entry, looked up): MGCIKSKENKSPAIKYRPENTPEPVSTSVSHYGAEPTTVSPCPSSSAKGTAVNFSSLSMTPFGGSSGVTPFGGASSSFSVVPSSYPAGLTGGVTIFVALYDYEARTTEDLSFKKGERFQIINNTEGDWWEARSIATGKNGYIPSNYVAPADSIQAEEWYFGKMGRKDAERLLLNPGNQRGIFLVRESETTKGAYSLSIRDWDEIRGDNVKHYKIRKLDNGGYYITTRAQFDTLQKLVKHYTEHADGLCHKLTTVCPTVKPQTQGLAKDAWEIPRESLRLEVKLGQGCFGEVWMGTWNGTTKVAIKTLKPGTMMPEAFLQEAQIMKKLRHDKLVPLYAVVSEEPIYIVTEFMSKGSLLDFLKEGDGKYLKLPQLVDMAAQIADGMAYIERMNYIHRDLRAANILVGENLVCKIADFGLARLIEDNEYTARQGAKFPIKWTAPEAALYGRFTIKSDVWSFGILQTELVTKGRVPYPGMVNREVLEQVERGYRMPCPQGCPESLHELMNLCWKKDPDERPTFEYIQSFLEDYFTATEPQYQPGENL
# Method in brief: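 Yes1 (4 nM) preincubated 20 min with compound, then 60 min room-temperature reaction with 0.1 mM ATP and 0.3 mg/mL poly(E4Y) in pH 7.5 Tris, 10 mM MgCl2. ADP measured by ADP-Glo luminescence, normalised to enzyme/no-enzyme controls.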
# [6] = qHTS for small molecule inhibitors of Yes1 kinase: Counter Assay (AID 686950);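 further: no kinase present so only ADP-Glo detection of a fixed ADP amount is tested; luminescence from ADP-Glo reporting ADP in a fixed ATP and ADP mixture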
# Method in brief: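 Luminescence read-out from ADP-Glo quantifies a fixed ADP amount (0.02 mM ADP with 0.08 mM ATP) after 60 min at room temperature; signal is normalized between DMSO wells with ATP/ADP and with 0.1 mM ATP alone.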
# [7] = qHTS Assay for Identifying Gametocytocidal Compounds (AID 743244); further: potency means the concentration at half of the fitted maximal effect; conditions: P. falciparum 3D7 stage III-V gametocytes, alamarBlue, 72 h
# Method in brief: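 Compounds are pinned into medium, gametocytes (stage III–V, 3D7, 20,000 cells/well) added, and plates held 72 h at 37 °C in 5% CO2. AlamarBlue follows for 24 h before fluorescence reading.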
# [8] = biological target: Calcium and integrin-binding protein 1 (Homo sapiens) (UniProt Q99828); test: Confirmatory qHTS for Identification of Calcium Integrin Binding Protein 1 (CIB1) Competitor (AID 1508617); conditions: CIB1 binding competition assay, biochemical qHTS; further: potency means the concentration at half of the fitted maximal effect; nearly all actives have a fitted effect of over 65% in size
# Sequence of Calcium and integrin-binding protein 1 (Homo sapiens) (Q99828 whole entry, looked up): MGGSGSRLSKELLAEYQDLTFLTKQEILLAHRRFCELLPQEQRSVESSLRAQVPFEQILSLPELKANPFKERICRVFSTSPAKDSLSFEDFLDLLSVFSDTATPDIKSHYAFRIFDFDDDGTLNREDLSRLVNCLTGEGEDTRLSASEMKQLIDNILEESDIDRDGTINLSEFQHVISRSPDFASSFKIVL
# Method in brief: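 Fluorescence polarization competition: CIB1-GST (1 uM final) in 5 mM HEPES pH 7.4, 125 mM NaCl, 5 mM CaCl2, 0.01% Tween20 preincubated 15 min RT with compound (up to 114 uM), then FITC-alphaIIb peptide (100 nM) added, 15 min RT.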
# [9] = qHTS Assay for Identification of Small Molecule Agonists for Hypoxia Response Element Signaling Pathway (AID 914; active means well fitted activation curve with a large enough effect in the signal ratio, with a control signal flat, not every such curve was filed as active; the % refers to the signal ratio); conditions: ME-180 (cervical carcinoma) HRE-bla reporter, beta-lactamase ratio, CoCl2, 17 h; activation: stronger effect = higher value
# Method in brief: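 AC50 values come from titration-series %Activity, taken as the 460/530nm ratio of CCF4 fluorescence (excitation 405nm). CellSensor HRE-bla ME-180 cells were treated 17 hours at 37 C with compound plus an EC50 level of CoCl2.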
# [10] = biological target: Pyruvate kinase PKM (Homo sapiens) (UniProt P14618); test: qHTS Assay for Inhibitors of Human Muscle Pyruvate Kinase (AID 958); conditions: purified human PKM enzyme activity
# Sequence of Pyruvate kinase PKM (Homo sapiens) (P14618 whole entry, looked up): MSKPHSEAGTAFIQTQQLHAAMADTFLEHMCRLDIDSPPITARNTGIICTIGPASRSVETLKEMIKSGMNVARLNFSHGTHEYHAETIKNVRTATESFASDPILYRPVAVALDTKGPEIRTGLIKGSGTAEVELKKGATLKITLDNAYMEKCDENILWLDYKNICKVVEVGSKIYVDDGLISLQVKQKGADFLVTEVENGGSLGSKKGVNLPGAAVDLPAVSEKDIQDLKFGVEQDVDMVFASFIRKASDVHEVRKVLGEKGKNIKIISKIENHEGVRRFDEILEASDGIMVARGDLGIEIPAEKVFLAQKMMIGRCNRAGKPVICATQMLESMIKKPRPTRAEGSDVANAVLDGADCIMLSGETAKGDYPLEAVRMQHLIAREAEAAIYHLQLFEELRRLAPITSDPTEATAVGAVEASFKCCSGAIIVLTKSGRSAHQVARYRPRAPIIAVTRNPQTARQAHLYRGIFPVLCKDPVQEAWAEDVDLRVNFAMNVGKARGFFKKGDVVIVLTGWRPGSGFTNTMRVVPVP
# Method in brief: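 A coupled luminescent readout tracked ATP made from ADP by purified PKM2. Final conditions included 0.1 nM enzyme, PEP and ADP at 0.5 and 0.1 mM, pH 7.2 imidazole buffer with BSA, and a one-hour room-temperature reaction.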
# [11] = biological target: Pyruvate kinase (Leishmania mexicana) (UniProt Q27686); test: qHTS Validation Assay for Activators of Leishmania Mexicana Pyruvate Kinase (AID 959)
# Sequence of Pyruvate kinase (Leishmania mexicana) (Q27686 2-499 E452W): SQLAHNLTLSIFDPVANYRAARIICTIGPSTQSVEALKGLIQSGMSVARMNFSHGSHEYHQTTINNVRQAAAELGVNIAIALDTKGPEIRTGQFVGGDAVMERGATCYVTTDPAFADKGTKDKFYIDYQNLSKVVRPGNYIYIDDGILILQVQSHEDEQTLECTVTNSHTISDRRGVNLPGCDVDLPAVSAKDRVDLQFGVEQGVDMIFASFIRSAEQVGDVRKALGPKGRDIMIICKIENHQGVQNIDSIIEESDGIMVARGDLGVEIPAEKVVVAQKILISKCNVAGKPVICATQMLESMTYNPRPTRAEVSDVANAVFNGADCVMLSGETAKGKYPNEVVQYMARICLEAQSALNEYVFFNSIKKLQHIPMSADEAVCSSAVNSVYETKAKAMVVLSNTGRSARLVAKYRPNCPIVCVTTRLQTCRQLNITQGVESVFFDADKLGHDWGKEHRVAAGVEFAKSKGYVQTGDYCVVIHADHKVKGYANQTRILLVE
# Method in brief: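 Purified LmPYK (E451W mutant, 0.2 nM) was incubated 1 h at room temperature with 0.5 mM PEP and 0.1 mM ADP in 50 mM imidazole pH 7.2, 50 mM KCl, 7 mM MgCl2; ATP formed was read by PKLight luminescence, normalized to DMSO wells.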
# [12] = biological target: DNA dC->dU-editing enzyme APOBEC-3G (Homo sapiens) (UniProt Q9HC16); test: qHTS for inhibitors of Vif-A3G interactions: Validation (AID 588379)
# Sequence of DNA dC->dU-editing enzyme APOBEC-3G (Homo sapiens) (Q9HC16 whole entry, looked up): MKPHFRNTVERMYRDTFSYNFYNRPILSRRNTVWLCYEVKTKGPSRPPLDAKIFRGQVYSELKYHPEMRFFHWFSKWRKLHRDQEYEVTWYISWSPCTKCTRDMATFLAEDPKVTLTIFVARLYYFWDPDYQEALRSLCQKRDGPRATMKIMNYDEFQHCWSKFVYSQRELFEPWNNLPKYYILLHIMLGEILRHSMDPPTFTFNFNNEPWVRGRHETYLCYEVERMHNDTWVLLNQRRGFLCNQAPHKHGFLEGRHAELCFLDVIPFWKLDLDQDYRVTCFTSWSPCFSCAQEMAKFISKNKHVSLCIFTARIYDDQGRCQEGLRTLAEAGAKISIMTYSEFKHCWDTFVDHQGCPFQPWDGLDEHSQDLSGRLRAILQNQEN
# Method in brief: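 HeLa cells stably expressing Vif and A3G-eYFP, 700 cells/well, incubated overnight at 37 deg C, then exposed to compound overnight at 37 deg C. Inhibition of Vif-mediated degradation read as increased yellow fluorescence (Ex 488/Em 500-530) by laser-scanning cytometry.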
# [13] = biological target: Cytochrome P450 2C9 (Homo sapiens) (UniProt P11712); test: qHTS Assay for Inhibitors and Substrates of Cytochrome P450 2C9 (AID 883); further: potency means the concentration at half of the fitted maximal effect; nearly all actives have a fitted effect of over 60% in size
# Sequence of Cytochrome P450 2C9 (Homo sapiens) (P11712 whole entry, looked up): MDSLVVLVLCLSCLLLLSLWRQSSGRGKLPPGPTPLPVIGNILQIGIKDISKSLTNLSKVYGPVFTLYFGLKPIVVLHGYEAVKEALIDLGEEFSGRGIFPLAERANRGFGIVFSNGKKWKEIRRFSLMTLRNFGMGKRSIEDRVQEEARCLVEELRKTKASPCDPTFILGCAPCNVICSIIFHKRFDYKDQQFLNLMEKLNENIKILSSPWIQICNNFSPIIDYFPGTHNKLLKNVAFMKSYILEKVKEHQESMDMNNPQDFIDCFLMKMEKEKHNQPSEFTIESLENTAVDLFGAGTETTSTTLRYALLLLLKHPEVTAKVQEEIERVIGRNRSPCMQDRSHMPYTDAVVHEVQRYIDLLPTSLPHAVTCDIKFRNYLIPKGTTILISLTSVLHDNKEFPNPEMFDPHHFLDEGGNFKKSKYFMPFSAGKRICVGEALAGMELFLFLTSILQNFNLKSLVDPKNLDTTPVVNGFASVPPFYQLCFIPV
# Method in brief: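 Turnover of Luciferin-H (100uM, KM) by 10nM human CYP2C9 was measured over 60 min at 37C with NADPH regeneration; inhibitors and some substrates reduce luminescence. Data normalized to sulphaphenazole 57uM.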
# [14] = qHTS Assay for Identification of Small Molecule Antagonists for NFkB Signaling Pathway (AID 895; active means well fitted inhibition curve with a large enough effect in the signal ratio, with a control signal flat, not every such curve was filed as active; the % refers to the signal ratio)
# Method in brief: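 Beta-lactamase reporter read-out (460 and 530 nm emission ratio, 405 nm excitation, 2 hrs substrate loading RT) after 5 hr stimulation with 10 pM TNF alpha in compound-treated NFkB-bla ME-180 cells in low-serum medium.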
# [15] = biological target: D(1A) dopamine receptor (Homo sapiens) (UniProt P21728); test: HTS Assay for Allosteric Agonists of the Human D1 Dopamine Receptor: Primary Screen for Potentiators (AID 488982)
# Sequence of D(1A) dopamine receptor (Homo sapiens) (P21728 whole entry, looked up): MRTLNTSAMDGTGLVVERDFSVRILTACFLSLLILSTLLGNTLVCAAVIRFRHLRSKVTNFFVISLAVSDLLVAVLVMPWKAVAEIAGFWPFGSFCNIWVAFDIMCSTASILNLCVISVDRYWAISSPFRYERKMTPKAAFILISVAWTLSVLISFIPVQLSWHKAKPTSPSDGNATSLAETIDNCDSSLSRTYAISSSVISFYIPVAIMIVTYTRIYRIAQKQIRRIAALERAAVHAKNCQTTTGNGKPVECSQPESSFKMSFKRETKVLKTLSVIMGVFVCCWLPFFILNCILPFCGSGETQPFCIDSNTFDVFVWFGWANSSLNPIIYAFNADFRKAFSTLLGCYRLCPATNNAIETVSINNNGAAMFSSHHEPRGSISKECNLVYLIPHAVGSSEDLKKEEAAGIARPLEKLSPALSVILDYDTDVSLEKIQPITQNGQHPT
# Method in brief: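 Calcium flux in an inducible, force-coupled HEK293 Trex D1 line (overnight at 30 C): agonist mode is the 180 s kinetic read after compound; potentiator mode is the following 180 s read after dopamine at EC20.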
# [16] = Cytotoxicity counterscreen for NFkB agonists and antagonists (AID 624476);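 further: cells exposed to compound for 48 hours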
# [17] = qHTS Assay for Identification of Small Molecule Agonists for NFkB Signaling Pathway. (AID 624478)
# Method in brief: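 NFkB-bla ME-180 cells carry a beta-lactamase reporter. They received compound plus TNF alpha at 10 pM final (its EC50) for 5 h at 37 C. Reporter activity was read as 460/530 nm emission ratio after 2 h LiveBLAzer substrate loading.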
# [18] = qHTS Assay for Identification of Small Molecule Antagonists for NFkB Signaling Pathway. (AID 624479; calls by dose curve;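 further: pathway stimulated with TNF alpha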)
# DFO2036 = test: qHTS profiling for inhibitors of Plasmodium falciparum proliferation (AID 504749); further: nearly all actives have a fitted effect of over 60% in size; conditions: P. falciparum in erythrocytes, SYBR Green DNA, 72 h; series mostly up to 28.7 µM
# Method in brief: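 Infected RBCs, 0.3% parasitemia/2.5% Hct final; cpd 72 h, 37 C, 5% CO2; lysis buffer with saponin/triton/SYBR Green I, o/n RT dark; FI 485/535; norm. to artemisinin (0.29 uM) and DMSO.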
smiles,measurement,setting,value
N#CC(O[C@@H]1O[C@H](CO[C@@H]2O[C@H](CO)[C@@H](O)[C@H](O)[C@H]2O)[C@@H](O)[C@H](O)[C@H]1O)c1ccccc1 (some centres undefined),Potency,[1],inactive
COC(=O)[C@]12CCC(C)(C)C[C@H]1[C@H]1C(=O)C=C3[C@@]4(C)C=C(C#N)C(=O)C(C)(C)[C@@H]4CC[C@@]3(C)[C@]1(C)CC2,viability (% of control),[2],0.135%
same,"viability, percent of control",[3],1.52%
same,Potency,[4],0.662 µM (active)
same,outcome,[5],inactive
same,outcome,[6],inactive
same,Potency,[7],5.01 µM (active)
same,Potency,[8],10 µM (active)
NNCc1cccc(O)c1,activation,[9],15.1% (inactive)
same,Potency,[10],15.8 µM (active)
same,outcome,[11],inactive
CC[C@@H](CO)NC(=O)[C@H]1C=C2c3cccc4c3c(cn4C)C[C@H]2N(C)C1,outcome,[12],inactive
COc1cc(C=C(C#N)C#N)cc(O)c1O,Potency,[13],2.51 µM (active)
CCCN(CCC)C(=O)Cc1c(-c2ccc(Cl)cc2)nc2c(Cl)cc(Cl)cn12,Potency,[14],inactive
CC12CCC3C(CCC4=C(O)C(=O)CCC43C)C1CCC2=O (centres undefined),outcome,[15],inactive
same,outcome,[16],inactive
same,outcome,[17],inactive
same,outcome,[18],inactive
CNC(C)[C@@H](O)c1ccc(O)cc1 (some centres undefined),Potency,DFO2036,inactive
